# Measured values as given in ChEMBL document CHEMBL1961873, “Compounds: GSK PKIS; Assays: Nanosyn kinase panel” (2012).
# Key:
# [1] = target: T1, Serine/threonine-protein kinase TBK1 (Homo sapiens) (UniProt Q9UHD2); conditions: at 1 µM;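 also: values are mean inhibition of TBK1, screened as part of the GSK published kinase inhibitor set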
# T1 sequence (whole entry): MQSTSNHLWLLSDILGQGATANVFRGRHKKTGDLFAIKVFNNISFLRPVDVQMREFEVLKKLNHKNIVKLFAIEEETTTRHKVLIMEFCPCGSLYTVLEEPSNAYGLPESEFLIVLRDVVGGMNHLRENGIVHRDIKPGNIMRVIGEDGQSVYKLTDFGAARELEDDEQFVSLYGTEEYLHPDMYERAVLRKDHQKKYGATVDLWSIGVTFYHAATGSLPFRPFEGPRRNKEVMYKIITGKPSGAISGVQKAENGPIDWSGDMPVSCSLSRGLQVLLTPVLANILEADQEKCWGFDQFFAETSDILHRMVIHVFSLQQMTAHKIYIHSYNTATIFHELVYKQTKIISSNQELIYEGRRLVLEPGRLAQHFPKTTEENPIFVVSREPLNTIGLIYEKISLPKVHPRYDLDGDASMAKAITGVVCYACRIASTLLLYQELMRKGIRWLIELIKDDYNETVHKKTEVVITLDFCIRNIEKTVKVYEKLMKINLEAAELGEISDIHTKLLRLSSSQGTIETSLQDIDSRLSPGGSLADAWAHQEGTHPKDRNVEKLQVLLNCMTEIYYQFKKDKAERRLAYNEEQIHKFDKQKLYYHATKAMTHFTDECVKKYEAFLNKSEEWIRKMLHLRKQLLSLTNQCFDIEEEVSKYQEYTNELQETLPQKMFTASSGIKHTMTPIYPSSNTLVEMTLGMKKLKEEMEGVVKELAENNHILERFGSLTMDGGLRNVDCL
# [2] = target: T2, Testis-specific serine/threonine-protein kinase 1 (Homo sapiens) (UniProt Q9BXA7); conditions: at 0.1 µM
# T2 sequence (whole entry): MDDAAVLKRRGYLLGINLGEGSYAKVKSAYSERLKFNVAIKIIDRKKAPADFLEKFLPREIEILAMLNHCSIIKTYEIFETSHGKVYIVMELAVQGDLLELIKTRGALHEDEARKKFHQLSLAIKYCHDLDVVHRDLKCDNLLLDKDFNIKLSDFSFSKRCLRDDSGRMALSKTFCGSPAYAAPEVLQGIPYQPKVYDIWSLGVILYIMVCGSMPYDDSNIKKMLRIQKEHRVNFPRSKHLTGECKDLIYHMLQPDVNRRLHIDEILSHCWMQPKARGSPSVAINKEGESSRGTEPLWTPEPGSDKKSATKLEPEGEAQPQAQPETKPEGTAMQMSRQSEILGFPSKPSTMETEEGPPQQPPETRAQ
# [3] = target: T2, Testis-specific serine/threonine-protein kinase 1 (Homo sapiens); conditions: at 1 µM
# [4] = target: T3, Testis-specific serine/threonine-protein kinase 2 (Homo sapiens) (UniProt Q96PF2); conditions: at 0.1 µM
# T3 sequence (whole entry): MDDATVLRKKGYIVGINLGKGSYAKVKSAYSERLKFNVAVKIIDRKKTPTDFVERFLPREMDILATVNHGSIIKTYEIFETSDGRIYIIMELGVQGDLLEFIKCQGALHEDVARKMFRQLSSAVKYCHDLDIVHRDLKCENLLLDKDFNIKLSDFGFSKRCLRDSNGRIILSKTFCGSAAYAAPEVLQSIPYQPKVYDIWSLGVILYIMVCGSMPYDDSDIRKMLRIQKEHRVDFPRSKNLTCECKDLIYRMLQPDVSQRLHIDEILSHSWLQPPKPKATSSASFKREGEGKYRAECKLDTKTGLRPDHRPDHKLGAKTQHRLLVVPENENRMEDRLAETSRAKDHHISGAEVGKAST
# [5] = target: T3, Testis-specific serine/threonine-protein kinase 2 (Homo sapiens); conditions: at 1 µM
# [6] = target: Casein kinase I isoform alpha (Homo sapiens) (UniProt P48729); conditions: at 0.1 µM
# Casein kinase I isoform alpha (Homo sapiens), sequence (P48729 2-337 limits assumed): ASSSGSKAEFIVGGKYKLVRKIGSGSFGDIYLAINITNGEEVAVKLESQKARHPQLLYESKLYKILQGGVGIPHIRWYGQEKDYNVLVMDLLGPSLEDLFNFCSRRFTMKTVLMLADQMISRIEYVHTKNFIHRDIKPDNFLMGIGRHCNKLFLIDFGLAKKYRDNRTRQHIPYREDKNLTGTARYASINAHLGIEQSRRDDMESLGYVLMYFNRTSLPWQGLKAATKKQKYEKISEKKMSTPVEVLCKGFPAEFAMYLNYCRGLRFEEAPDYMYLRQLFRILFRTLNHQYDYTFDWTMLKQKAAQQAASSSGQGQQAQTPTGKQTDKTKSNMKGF
# [7] = target: Casein kinase I isoform alpha (Homo sapiens) (UniProt P48729); conditions: at 1 µM
# [8] = target: Casein kinase I isoform gamma-1 (Homo sapiens) (UniProt Q9HCP0); conditions: at 0.1 µM
# Casein kinase I isoform gamma-1 (Homo sapiens), sequence (Q9HCP0 whole entry, looked up, canonical isoform): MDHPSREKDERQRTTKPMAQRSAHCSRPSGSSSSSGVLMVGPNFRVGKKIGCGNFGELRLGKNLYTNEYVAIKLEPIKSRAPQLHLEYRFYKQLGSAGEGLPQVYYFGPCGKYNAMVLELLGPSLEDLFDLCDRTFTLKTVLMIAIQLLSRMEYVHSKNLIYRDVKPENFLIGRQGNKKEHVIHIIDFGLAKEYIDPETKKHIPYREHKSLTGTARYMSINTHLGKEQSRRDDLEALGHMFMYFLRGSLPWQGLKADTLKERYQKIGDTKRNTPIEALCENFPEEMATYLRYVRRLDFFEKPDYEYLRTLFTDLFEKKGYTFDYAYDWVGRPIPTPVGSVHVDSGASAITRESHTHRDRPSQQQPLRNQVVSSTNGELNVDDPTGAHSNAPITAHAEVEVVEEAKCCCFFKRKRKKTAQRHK
# [9] = target: Casein kinase I isoform gamma-1 (Homo sapiens) (UniProt Q9HCP0); conditions: at 1 µM
# [10] = target: Casein kinase I isoform gamma-2 (Homo sapiens) (UniProt P78368); conditions: at 0.1 µM
# Casein kinase I isoform gamma-2 (Homo sapiens), sequence (P78368 whole entry, looked up, canonical isoform): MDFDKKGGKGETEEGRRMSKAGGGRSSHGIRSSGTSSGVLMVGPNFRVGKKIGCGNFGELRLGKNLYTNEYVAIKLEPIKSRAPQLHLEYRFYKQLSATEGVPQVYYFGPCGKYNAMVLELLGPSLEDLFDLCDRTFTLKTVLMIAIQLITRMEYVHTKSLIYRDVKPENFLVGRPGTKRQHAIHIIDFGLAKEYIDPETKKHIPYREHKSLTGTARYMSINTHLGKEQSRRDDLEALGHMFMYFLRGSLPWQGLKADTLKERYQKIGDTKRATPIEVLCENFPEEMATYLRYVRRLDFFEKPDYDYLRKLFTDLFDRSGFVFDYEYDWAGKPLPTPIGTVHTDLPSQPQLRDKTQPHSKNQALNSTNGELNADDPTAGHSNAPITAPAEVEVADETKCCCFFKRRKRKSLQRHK
# [11] = target: Casein kinase I isoform gamma-2 (Homo sapiens) (UniProt P78368); conditions: at 1 µM
# [12] = target: Casein kinase I isoform gamma-3 (Homo sapiens) (UniProt Q9Y6M4); conditions: at 0.1 µM
# Casein kinase I isoform gamma-3 (Homo sapiens), sequence (Q9Y6M4 whole entry, looked up, canonical isoform): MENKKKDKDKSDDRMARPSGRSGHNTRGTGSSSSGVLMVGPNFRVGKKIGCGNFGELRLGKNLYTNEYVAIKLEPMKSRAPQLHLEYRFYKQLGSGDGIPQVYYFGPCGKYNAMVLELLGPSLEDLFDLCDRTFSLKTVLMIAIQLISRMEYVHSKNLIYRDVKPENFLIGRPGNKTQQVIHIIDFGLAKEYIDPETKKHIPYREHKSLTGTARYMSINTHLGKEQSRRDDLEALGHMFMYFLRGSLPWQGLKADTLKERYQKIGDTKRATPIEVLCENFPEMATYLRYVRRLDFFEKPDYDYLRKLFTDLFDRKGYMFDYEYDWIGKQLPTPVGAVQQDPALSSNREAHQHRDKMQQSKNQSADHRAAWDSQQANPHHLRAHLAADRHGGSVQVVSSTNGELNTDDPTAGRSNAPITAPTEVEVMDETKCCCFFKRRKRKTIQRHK
# [13] = target: Casein kinase I isoform gamma-3 (Homo sapiens) (UniProt Q9Y6M4); conditions: at 1 µM
# [14] = target: Cyclin-dependent kinase 1 (Homo sapiens) (UniProt P06493); conditions: at 0.1 µM
# Cyclin-dependent kinase 1 (Homo sapiens), sequence (P06493 whole entry, looked up): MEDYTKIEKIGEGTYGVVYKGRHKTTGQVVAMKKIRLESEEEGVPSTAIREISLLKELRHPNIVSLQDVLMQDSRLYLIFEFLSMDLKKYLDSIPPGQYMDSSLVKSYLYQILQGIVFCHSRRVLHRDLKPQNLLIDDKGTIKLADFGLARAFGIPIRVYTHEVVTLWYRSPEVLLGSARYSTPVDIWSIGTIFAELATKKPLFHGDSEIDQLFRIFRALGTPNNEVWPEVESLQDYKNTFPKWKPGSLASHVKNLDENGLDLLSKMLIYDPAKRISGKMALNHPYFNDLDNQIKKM
# [15] = target: Cyclin-dependent kinase 1 (Homo sapiens) (UniProt P06493); conditions: at 1 µM
# [16] = target: Cyclin-dependent kinase 2 (Homo sapiens) (UniProt P24941); conditions: at 0.1 µM
# [17] = target: Cyclin-dependent kinase 2 (Homo sapiens) (UniProt P24941); conditions: at 1 µM
# [18] = target: Cyclin-dependent kinase 2 (Homo sapiens) (UniProt P24941); conditions: at 0.1 µM; remark: listed apart in the source
# [19] = target: Cyclin-dependent kinase 2 (Homo sapiens) (UniProt P24941); conditions: at 1 µM; remark: listed apart in the source
# [20] = target: CDK3/Cyclin E (Homo sapiens) (UniProt P24864+Q00526); conditions: at 0.1 µM;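 also: reported percentages are mean inhibition values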
# CDK3/Cyclin E (Homo sapiens), sequence (P24864 whole entry, looked up): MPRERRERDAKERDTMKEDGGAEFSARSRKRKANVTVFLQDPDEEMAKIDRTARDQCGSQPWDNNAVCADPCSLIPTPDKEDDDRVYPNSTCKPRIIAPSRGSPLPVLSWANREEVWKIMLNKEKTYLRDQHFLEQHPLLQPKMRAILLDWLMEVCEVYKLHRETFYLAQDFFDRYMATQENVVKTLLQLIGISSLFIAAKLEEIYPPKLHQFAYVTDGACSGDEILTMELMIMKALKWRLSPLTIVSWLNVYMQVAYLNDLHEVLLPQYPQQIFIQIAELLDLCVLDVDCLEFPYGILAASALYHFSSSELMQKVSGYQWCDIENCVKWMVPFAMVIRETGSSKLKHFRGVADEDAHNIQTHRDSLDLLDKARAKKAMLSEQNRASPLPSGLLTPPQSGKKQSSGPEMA
# CDK3/Cyclin E (Homo sapiens), sequence (Q00526 whole entry, looked up): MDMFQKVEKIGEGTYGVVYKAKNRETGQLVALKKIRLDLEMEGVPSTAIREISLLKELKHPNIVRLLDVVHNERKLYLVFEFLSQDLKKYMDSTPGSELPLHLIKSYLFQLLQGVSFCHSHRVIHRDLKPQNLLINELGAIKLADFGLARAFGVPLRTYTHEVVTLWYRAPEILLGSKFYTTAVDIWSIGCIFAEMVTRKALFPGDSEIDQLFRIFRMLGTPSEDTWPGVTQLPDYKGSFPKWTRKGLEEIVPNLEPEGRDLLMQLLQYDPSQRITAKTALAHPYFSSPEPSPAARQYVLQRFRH
SMILES,inhibition [1] [%],inhibition [2] [%],inhibition [3] [%],inhibition [4] [%],inhibition [5] [%],inhibition [6] [%],inhibition [7] [%],inhibition [8] [%],inhibition [9] [%],inhibition [10] [%],inhibition [11] [%],inhibition [12] [%],inhibition [13] [%],inhibition [14] [%],inhibition [15] [%],inhibition [16] [%],inhibition [17] [%],inhibition [18] [%],inhibition [19] [%],inhibition [20] [%]
COc1cc2c(cc1Nc1nc(N3CCc4ccccc43)c3cc[nH]c3n1)N(C(=O)CN(C)C)CC2,5.19,10.2,19.2,9.19,13.6,6.69,2.45,1.43,3.55,0.72,2.57,0.55,4.52,0.08,1.02,0.42,-1.8,1.6,1.6,0.81
CC(=O)Nc1cccc(C#Cc2cncnc2Nc2ccc(OCc3cccc(F)c3)c(Cl)c2)n1,-0.27,2.3,4.75,0.15,5.54,0.01,-1.03,-1.49,-2.35,-0.28,-2.14,-0.5,-0.34,-0.13,-0.16,-1.04,-0.26,-1.65,-0.18,1.2
CC1=C(C(=O)Nc2ccc3[nH]ncc3c2)C(c2ccc3ccccc3c2)CC(=O)N1 (stereo not given),4.09,1.35,1.04,1.35,0.44,1.57,3.29,1.69,3.15,1.16,1.9,0.93,3.24,0.76,2.25,2.98,9.64,3.36,14.2,0.42
CCn1c(-c2nonc2N)nc2c(C#CC(C)(C)O)nc(OC[C@@H](N)c3ccccc3)cc21,3.45,9.5,53.4,0.46,-0.44,-0.17,0.97,-1.79,2.42,-1.05,2.82,-1.72,1.57,-0.31,-0.33,0.3,5.96,-0.8,1.32,-0.42
Cc1ccc(C(=O)NC2CCCCC2)cc1-c1ccc(C(=O)NCC2CC2)cc1,3.86,1.44,-1.51,-0.17,-1.47,4.32,3.89,1.72,2.66,0.35,2.68,2.21,2.73,0.67,0.28,0.88,7.52,2.63,3.98,2.34
COC(=O)Nc1nc2cc(Oc3ccc(NC(=O)Nc4cccc(C(=O)O)c4)cc3)ccc2[nH]1,2.42,0.41,0.96,0.4,0.93,2.25,0.72,-2.42,-2.13,-2.21,-2.28,-2.29,-0.39,-2.2,0.34,-1.03,4.44,1.71,1.67,1.76
COc1cccc(-n2ncc3c(N/N=C/c4cccc(F)c4)ncnc32)c1,5.66,2.14,2.06,0.63,0.82,2.35,2.18,-1.45,-0.75,-1.9,-0.18,-1.77,0.64,1.44,33,3.77,39.1,0.9,13,4
NS(=O)(=O)c1cccc(-c2ccc3c(NC(=O)C4CC4)n[nH]c3c2)c1,0.44,-0.2,-0.47,-0.61,-0.16,4.11,4.53,-0.89,0.05,-0.75,-1.38,-0.89,2.47,0.37,1.15,0.27,-6.96,0.15,3.36,0.71
CCn1c(-c2nonc2N)nc2c(C#CC(C)(C)O)nc(CN3CCCC3)cc21,9.67,0.35,9.75,-1.26,-0.69,-1.27,-0.92,-0.23,0.92,-0.27,0.03,-1.33,0.33,1.45,2,2.04,-0.71,0.5,1.53,2.36
Nc1nc(-c2ccccn2)c(-c2ccc3ncccc3n2)s1,5.59,2.46,2.87,0.45,1.96,2.13,6.1,3.23,12.6,3.14,10.1,4,17.4,0.79,3.13,1.62,1.29,4.08,5.96,2.27
COc1ccc(-c2nn3ncccc3c2-c2ccnc(Nc3ccc(Cl)c(C(F)(F)F)c3)n2)cc1,2.16,2.65,4.89,2.27,5.15,-4.74,0.96,1.89,2.18,1.23,1.48,2.03,0.7,0.45,0.2,1.46,-2.2,1.44,1.76,1.87
CS(=O)(=O)CCN(CC#N)Cc1ccc(-c2ccc3ncnc(Nc4ccc(OCc5cccc(F)c5)c(Cl)c4)c3c2)o1,1.61,1.37,1.5,0.63,1.39,1,2.88,-2.14,-3.1,-1.98,-2.18,-1.66,-4.35,-3.13,-3.04,-1.63,-2.87,-2.44,-4.09,-2.24
CCn1c(-c2nonc2N)nc2ccncc21,1.82,2.36,1.75,0.59,-0.93,0.34,1.43,0.65,-0.84,0.24,0.81,-0.09,1.21,0.77,1.88,1.3,4.47,1.11,4.8,2.26
